Dicer inh: inhibitors of human Dicer processing of pre-microRNA; Q9UPY3; cat-ELCCA pre-miR-21 Dicer processing, chemiluminescence; stronger effect = higher value; z-score at 25 µM; hit rate 6% among 47,000; AID 1347074; in the data active = z-score above about 3, passing the limit was not always enough;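 also: higher signal means more uncleaved substrate so more Dicer inhibition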
Of the large screens only hits and unclear results are named; the others gave an inactive call. Shown is part of a subset that was picked to be rich in hits.

Cc1nnc(NC(=O)CCC(=O)O)s1	none
NC(=S)Nc1ccc(C(F)(F)F)cc1	none
CCc1ccc(-c2nnc(-c3ccc(Cl)cc3)o2)cc1	Dicer inh 3.3
CCCc1ccc(NCN2C(=O)c3ccccc3C2=O)cc1	none
Cn1c(=O)c2c3oc(-c4ccc(Cl)c(Cl)c4)nc3c(=O)n(C)c2n(C)c1=O	none
O=C(Cn1c(=O)sc2ccccc21)Nc1nc(-c2ccc(Br)cc2)cs1	none
CSC(=NC#N)S/C=C/C(=O)c1ccc(C)cc1	none
CCN1CCN(Cc2ccc3cccnc3c2O)CC1	none
O=C(CC1(O)C(=O)N(Cc2ccc(Cl)cc2)c2ccccc21)c1cccs1 (configuration not stated)	none
Cc1cc(O)ccc1Nc1nc(-c2cccnc2)cs1	none
O=C(O)c1ccc2nc(-c3cccc(-c4nc5ccc(C(=O)O)cc5[nH]4)c3)[nH]c2c1	none
Cc1ccc2c(c1)c(C)c(C)n2CC(O)CN1CCOCC1 (configuration not stated)	Dicer inh 4.57
O=S(=O)(CCS(=O)(=O)c1cccs1)c1ccc(Cl)cc1	none
C#CC1(NC(=S)Nc2ccc(S(=O)(=O)N3CCCCC3)cc2)CCCCC1	none
Oc1ccccc1CNc1nc2c(s1)CCc1ccccc1-2	Dicer inh 4.27
CN(C)c1ccc(Nc2nc(-c3cccs3)cs2)cc1	none
COc1ccc(C2C(C(=O)OCC(C)C)=C(C)NC3=C2C(=O)CC(c2ccccc2)C3)c(OC)c1 (configuration not stated)	none
Cc1ccc(N2C(=O)C3C4c5ccccc5C(CO)(c5ccccc54)C3C2=O)c(C)c1 (configuration not stated)	none
CC(C)C(=O)Nc1ccc2oc(-c3ccncc3)nc2c1	none
CCCc1nc2sc3c(NCCCO)ncnc3c2c2c1CCCC2	none
CCOC(=O)c1noc(C)c1-c1csc(N/N=C/c2ccccc2)n1	none
O=c1c(Cc2ccc(Cl)cc2Cl)c(-c2ccccc2)sc2ccccc12	none
COc1ccc(C2C(=O)c3ccccc3C2=O)cc1OC	none
COc1ccc(C(=O)c2c(N)sc3c2CCN(Cc2ccccc2)C3)cc1	none
Fc1ccc(C2Oc3ccccc3C3CC(c4ccco4)=NN32)cc1 (configuration not stated)	none
N#CCCN(C1CCCCC1)S(=O)(=O)c1cc(Cl)c(Cl)cc1Cl	none
O=S(=O)(Cc1ccccc1)c1ccc(Cl)cc1	none
CN(C)CCN1C(=O)C(O)=C(C(=O)c2cccs2)C1c1ccncc1 (configuration not stated)	Dicer inh 4.1
Cn1c(=O)c(-c2ccccc2)c(O)c2ccccc21	none
CCCS(=O)(=O)Nc1ccc(N2CCN(c3ccc(C(F)(F)F)cn3)CC2)nc1	none
O=c1oc(-c2cccs2)nc2ccccc12	none
Cc1ccn2cc(-c3cccc(S(=O)(=O)N(C)C)c3)nc2c1	none
Cc1ccc(C(=O)CSc2nc3ccccc3c(=O)[nH]2)cc1C	none
CN(C)CCn1c2c(c3ccccc31)CCCn1cnnc1-2	none
COc1cc(C(=O)O)cc(Br)c1OC	none
O=C(Oc1nsnc1N1CCOCC1)N1CCCCC1	none
CSc1nc(N2CCCC2)nc(-c2ccco2)c1C#N	none
O=C(Nc1ccc2ccccc2n1)c1c(Cl)cccc1Cl	none
O=C(Cn1cc(C(=O)C2CC2)c2ccccc21)NCCc1c[nH]c2ccccc12	none
Nc1ccc(S(=O)(=O)c2ccccc2)c(Cl)c1	none
Cc1ccnc(-n2c(=S)[nH]c3sc(C)c(C)c3c2=O)c1	none
O=C(/C=C/Sc1ccc(Br)cc1)c1ccc(Cl)cc1	none
CCOc1cc(C2NC(C(=O)O)CS2)ccc1OCc1cccc(C)c1 (configuration not stated)	none
CCOC(=O)c1oc2ccc(OC)cc2c1CSc1ccccn1	Dicer inh 3.97
O=c1c2cccnc2ncn1CCCN1CCN(c2cccc(Cl)c2)CC1	none
COc1ccc2c(c1)CCCN2Cc1c[nH]c2ccccc12	none
c1nc(NCCCN2CCOCC2)c2c3c(sc2n1)CCCC3	none
CC1=Nn2c(nc3sc(C)c(C)c3c2=O)SC1	none
Cc1onc(-c2c(Cl)cccc2Cl)c1N	none
CC(c1ccccc1)n1c(SCC(=O)c2ccc(F)cc2)n[nH]c1=O (configuration not stated)	none
CS(=O)(=NS(=O)(=O)c1cc(Cl)ccc1Cl)c1ccc(Cl)cc1 (configuration not stated)	Dicer inh 4.1
Cn1c(=O)c2c(c3ccccc31)OC(=O)CC2c1ccccc1Br (configuration not stated)	none
Nc1cccc(C(=O)CC2(O)C(=O)N(Cc3ccc(Cl)cc3)c3ccccc32)c1 (configuration not stated)	none
Cc1ccc(-c2cc3nc(C)c(-c4ccccc4)c(N)n3n2)cc1	none
O=S(=O)(Nc1cccc(-c2cn3ccccc3n2)c1)c1ccc(Br)cc1	Dicer inh 4.4
CC1=C(C(=O)OCC(C)C)C(c2cccc(F)c2)C2=C(CC(c3ccccc3)CC2=O)N1 (configuration not stated)	none
COC(=O)c1sc(S(C)=O)c(-c2ccno2)c1C (configuration not stated)	none
COc1ccc(CCNc2ccc(C(F)(F)F)cc2NC(=O)c2sc3ccccc3c2Cl)cc1OC	none
Oc1ccc(Oc2c(Cl)cncc2Cl)cc1	none
CSC1=NC(C)(C)Cc2cc3c(cc21)OCCO3	Dicer inh 3.3
COc1ccc(OC)c(N2C(=O)c3cccc4cccc(c34)C2=O)c1	Dicer inh 5.7
CC1CC(=O)c2cn3nc(-c4cccnc4)nc3nc2C1 (configuration not stated)	none
COC(=O)C1=C(C)NC2=C(C(=O)CC(C)(C)C2)C1c1cn[nH]c1-c1ccc(OC)cc1 (configuration not stated)	none
Oc1ccc(-c2csc(Cc3c[nH]c4ccccc34)n2)cc1O	Dicer inh 5.6
Brc1ccc(-c2ccc(/C=C/c3nc4ccccc4o3)o2)cc1	Dicer inh 8.2
O=S(=O)(NCCc1ccccn1)c1ccc(-c2ccccn2)s1	none
O=C(CCc1ccc(O)cc1)NNC(=S)NCCc1ccccc1	none
O=C(Oc1ccc2oc(=O)sc2c1)c1ccccc1Cl	Dicer inh 7.2
CC1(C)Cc2c(sc3[nH]c(=O)n(CC(=O)O)c(=O)c23)CO1	Dicer inh 3.9
Cc1ccc(N2C(=O)SC(Nc3ccc(C(=O)O)cc3)C2=O)cc1 (configuration not stated)	Dicer inh 5.4
COc1ccc(C2CC(=O)C3=C(C2)NC(C)=C(C(=O)OC(C)C)C3c2ccc(N(C)C)cc2)cc1 (configuration not stated)	Dicer inh 3.8
CC(C)OC(=O)CSc1nc2ccccc2[nH]1	none
Cc1ccc(-c2nnc(SCC(=O)O)o2)cc1	none
Cc1ccccc1-c1nc2ccc(Cl)cc2c(=O)o1	none
CCCOc1cccc(C2c3c(oc4ccccc4c3=O)C(=O)N2Cc2ccc3c(c2)OCO3)c1 (configuration not stated)	none
CCOC(=O)/C(C#N)=C/c1ccccc1	none
CC1=CC(=O)C(CCOCCC2=CC(=O)C(C)=CC2=O)=CC1=O	none
COc1ccc(-c2cc(-c3ccccc3)n3ncnc3n2)cc1	none
CCOC(=O)c1oc2ccccc2c1CSc1ccccn1	none
O=S(=O)(Nc1nc2ccccc2nc1NCc1ccccc1)c1ccc(Cl)cc1	Dicer inh 6
O=S(=O)(c1ccccc1OC(F)(F)F)N1CCN(c2nc3ccc(Cl)cc3s2)CC1	none
NC(=S)Nc1cc(C(F)(F)F)cc(C(F)(F)F)c1	none
Cc1ccc(S(=O)(=O)Nc2ccc(-c3cn4cccc(C)c4n3)cc2)c(C)c1	Dicer inh 6.1
COC(=O)c1ccsc1NC(=O)CN1CCN(S(=O)(=O)c2ccc(Cl)cc2)CC1	Dicer inh 3
FC(F)(F)c1ccc(Oc2ccc(-c3noc(-c4ccc(Cl)cc4)n3)cc2)nc1	none
C=CCNC(=S)Nc1sc2c(c1C(=O)OCC)CCN(C(=O)OCC)C2	none

Assay outcomes as filed in PubChem.
